# Screening results (PubChem)
# Shown are actives, neighbours in structure and some others; about 1.3% of the full set was active somewhere.
# NR2F2 inh = inhibitors of human COUP-TFII (NR2F2); P24468; HEK293T NGFI-A luciferase reporter, luminescence; inhibition, % at 8.6 µM; 0.7% of 370,000 active;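 active = inhibition above a per-plate cutoff, mean inhibition of test wells between control levels plus 3 SD, cut at about 38% in these data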;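 also: cells cotransfected with COUP-TFII expression vector driving the NGFI-A reporter; 0% = median of COUP-TF2 test wells and 100% = reporter-only cells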
# Target sequence (P24468 whole entry, looked up): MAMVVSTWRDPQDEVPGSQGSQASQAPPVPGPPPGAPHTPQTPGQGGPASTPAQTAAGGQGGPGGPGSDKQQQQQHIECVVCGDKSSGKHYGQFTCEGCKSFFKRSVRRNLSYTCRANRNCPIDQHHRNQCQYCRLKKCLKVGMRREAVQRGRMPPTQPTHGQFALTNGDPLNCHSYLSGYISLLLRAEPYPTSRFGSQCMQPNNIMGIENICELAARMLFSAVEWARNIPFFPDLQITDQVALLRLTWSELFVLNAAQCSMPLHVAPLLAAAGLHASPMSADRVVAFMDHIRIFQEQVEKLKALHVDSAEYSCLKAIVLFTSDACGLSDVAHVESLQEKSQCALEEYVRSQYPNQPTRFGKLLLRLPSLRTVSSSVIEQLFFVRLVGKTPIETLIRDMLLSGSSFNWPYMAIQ
# NR5A2 inv ag = inverse agonists of human LRH-1 (NR5A2); O00482; HEK293T StAR-luciferase reporter, LRH-1 transfected, 24 h; inhibition, % at 3.6 µM; 0.13% of 360,000 active;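 active = inhibition above the mean inhibition of all tested compounds plus 3 SD, cut at about 73% in these data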;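 also: 0% = DMSO wells and 100% = reporter-only cells lacking LRH-1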
# NCOA3 inh = inhibitors of human steroid receptor coactivator 3 (SRC3). inhibition, % at 3.6 µM. HEK293 GAL4-SRC3 luciferase reporter, luminescence. 0.17% of 360,000 active;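 active = inhibition above a per-campaign cutoff, the mean of all compounds plus 3 SD, cut at about 60% in these data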;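 also: 0% = DMSO-treated cells and 100% = gossypol-treated cells at 36 µM; higher means less SRC3-driven luciferase light from the GAL4 reporter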
# SRC1 inh = human NCOA1 inhibition; Q15788; HEK293 GAL4-SRC1 luciferase reporter, luminescence; inhibition, % at 3.6 µM; 0.12% of 360,000 active; AID 588354;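 active = inhibition above the campaign mean plus 3 SD, with each screening campaign given its own cutoff, cut at about 60% in these data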;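 also: 0% = DMSO treated cells and 100% = gossypol at 36 µM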
# Gli-Sufu antag = Gli-Sufu pathway antagonism. inhibition, % at 5 µM. 0.74% of 340,000 active. Sufu-KO-LIGHT fibroblasts, Gli luciferase reporter luminescence. AID 588413;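 active = inhibition above about 55%, limit read from the data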;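 also: 0% = DMSO-treated cells and 100% = wells with medium but no cells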
# SRC2 inh = inhibits human steroid receptor coactivator 2. 0.17% of 370,000 active. HEK293 GAL4-SRC2 luciferase reporter, luminescence. inhibition, % at 9 µM;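 active = inhibition above the mean inhibition of all tested compounds plus 3 SD, set per campaign, cut at about 52% in these data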;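 also: 0% = DMSO treated cells and 100% = cells given Gossypol at 36 µM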
# Gli-Sufu confirm = confirmation of Gli-SUFU pathway antagonists; shares compounds with Gli-Sufu antag; Sufu-KO-LIGHT cells, Gli luciferase reporter, luminescence; inhibition, % at 5 µM; 40% of 2,500 active; AID 602428;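 active = mean inhibition at 5 µM reaching about 45%, limit read from the data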;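 also: plate controls were DMSO-treated cells for no effect and wells lacking cells for full effect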
# Gli cytotox = cytotoxic in Gli-SUFU antagonist counter-screen; shares compounds with Gli-Sufu antag; Sufu-KO-LIGHT cells cytotoxicity, ATP luminescence; cytotoxicity, % at 5 µM; 32% of 2,500 active;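 active = mean cytotoxicity at 5 µM above about 25%, limit read from the data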;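 also: cells exposed to compound overnight for roughly 16 to 18 hours; plate controls were DMSO wells with cells for no effect and medium without cells for full effect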
# Wnt3a counter = counter-screen for Gli-SUFU antagonists: Wnt3a reporter inhibition; 20% of 2,500 active; shares compounds with Gli-Sufu antag; Wnt-LIGHT cells, Wnt3a-driven luciferase reporter, luminescence; inhibition, % at 6.25 µM;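 active = mean inhibition above about 25%, limit read from the data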
# Starred values were filed as active, the others as inactive; x = no result given; ! = a repeat was not active.
SMILES,NR2F2 inh,NR5A2 inv ag,NCOA3 inh,SRC1 inh,Gli-Sufu antag,SRC2 inh,Gli-Sufu confirm,Gli cytotox,Wnt3a counter
O=C(Nc1ccccc1[N+](=O)[O-])NC1CCCCN(Cc2ccc(Cl)cc2)C1=O (centres undefined),14,x,x,x,x,-13,x,x,x
C=CCN1C(C(=O)OC)CN(Cc2cn(Cc3ccc(F)cc3)nn2)CCS1(=O)=O (centres undefined),-22,x,x,x,x,15,x,x,x
CC(C)(C)OC(=O)NCCc1ccccc1/C=C/S(=O)(=O)NCc1ccccc1,10,x,x,x,x,-18,x,x,x
NCCC(=O)Nc1ccc(Cl)cc1C(=O)c1ccc[nH]1,-2,x,x,x,x,x,x,x,x
Cc1ccc(C(=O)n2ccc3ccc(-c4ccc5ccn(Cc6ccccc6)c5c4)cc32)cc1,0,x,x,x,x,-9,x,x,x
CCOC(=O)c1cnc(-n2nc(C)cc2C)nc1Nc1ccc(OC)cc1,-9,20,1,10,11,-1,x,x,x
CCCc1ccc(-c2cc(NC(=O)Cc3c(C)[nH]c4ccccc34)ccc2N(C)c2cccnc2)cc1,-4,x,x,x,x,-8,x,x,x
CCOc1ccc(-n2c(SCc3ccc(C#N)cc3)nnc2-c2cccnc2)cc1,8,4,3,-4,95*,4,27,4,-24
C=CCn1c(O)c(N=NC(=S)Nc2ccccc2C)c2cc(S(=O)(=O)N3CCOCC3)ccc21,19,9,-1,6,52,8,48*,32*,-49
COc1ccc(/C=N/Nc2ncnc(Cl)c2N)cc1OC,3,-8,-19,-38,-9,-9,x,x,x
COc1ccc2nc3sc(C(=O)N4CCN(C)CC4)cc3cc2c1,-7,-2,-6,-9,94*,-19,9,23,1
CC(C)CN(CC(C)C)c1nc(N)c(C#N)c(CC#N)c1C#N,-3,-1,-20,17,89*,4,18,10,13
COc1ccc(CCN(C(=O)C(F)(F)F)C(C(=O)NC2CCCC2)c2cccs2)cc1 (centres undefined),12,-6,12,6,51,11,10,21,-10
CC(=O)CC[C@H]1CC[C@]2(CCCN(C(=O)C3CCCC3)C2)O1,-1,x,x,x,x,6,x,x,x
C=CCn1c(C)cc(C2=NNC(=Nc3ccc(C)cc3)SC2)c1C,-2,-2,17,-3,20,-12,x,x,x
COc1cc2c(c(OC)c1OC)-c1ccc(OC)c(=O)cc1[C@@H](N(C)CC#CCO)CC2,-62,-2,-4,-8,66*,12,58*,62*,41*
COc1ccc(S[C@]2(C(=O)N3CCN(C(C)=O)CC3)CC(=O)N(C(=O)/C=C/c3ccccc3)[C@@H]2c2ccc(OC)cc2)cc1,14,x,x,x,x,22,x,x,x
O=C(CN(C(=O)c1csnn1)c1ccc(Cl)cc1)NCc1ccc2c(c1)OCO2,22,-26,13,4,53,-22,2,5,-12
COC[C@@H]1CCCN1c1ccc2c(c1)O[C@@H]1CCN(C1)S2(=O)=O,-14,x,x,x,x,-43,x,x,x
COc1ccc(NC(=O)c2ccc(CNc3c(NC4CCCCC4)c(=O)c3=O)cc2)cc1OC,-9,11,-3,3,59*!,-25,10,-6,-4
C/C(=N\NC(=O)c1ccc(Cl)c(Cl)c1)c1ccccn1,-3,-9,2,1,54,-23,x,x,x
CCOC(=O)[C@@]12CN(C(=O)OC(C)(C)C)CC=C1N(Cc1ccc(OC)cc1)C(=O)[C@H]2CC(=O)NCCCN1CCCC1=O,9,x,x,x,x,10,x,x,x
Cc1ccc(NC(=S)Nc2ccc(OC(F)F)c(Cl)c2)cc1Cl,-13,16,-4,-117,56*,-9,5,-2,-19
N#Cc1ccc(OCC(=O)OCC(=O)Nc2sccc2C(N)=O)cc1,-7,4,-4,-26,53,-4,14,30*,3
CCOc1ccc(-c2cc(C(C)=O)c3n(c2=O)CCC3)cc1,10,x,x,x,x,-24,x,x,x
SMILES,NR2F2 inh,NR5A2 inv ag,NCOA3 inh,SRC1 inh,Gli-Sufu antag,SRC2 inh,Gli-Sufu confirm,Gli cytotox,Wnt3a counter
CC(Oc1ccc(Br)cc1Br)C(=O)Nc1cccnc1Cl (centres undefined),1,-18,2,3,52,3,9,11,-31
Cc1ccccc1-n1c(=O)cc(N2CCc3ccccc32)[nH]c1=O,-15,23,-10,7,63*,3,29,-11,-4
Cc1cc(-c2cccnc2)c(C#N)c(SCc2cccc(F)c2)n1,-1,-15,-6,5,55,-20,31,22,2
CN(C)C=Nc1nc2c(Br)ccc(Br)c2cc1C(=O)NCC(C)(C)C,5,x,x,x,x,3,x,x,x
CCOC(=O)c1c(NC(=O)COc2cccc3c2CCN(C)C3=O)sc2c1CCC2,8,-7,39,11,58*,9,43,8,15
COC(=O)C1CN(Cc2ccc(F)cc2)CCS(=O)(=O)N1Cc1ccc(C)cc1 (centres undefined),7,x,x,x,x,20,x,x,x
O=C(CSCCc1ccccn1)Nc1ccccn1,-3,11,-2,-4,96*,-45,8,25,-6
CC(=O)c1ccc(NC(=O)CSC(C)C)cc1,-19,-54,-27,-43,99*,-39,-1,28*,-34
Cc1ccc(-n2c(SCC(=O)C(C)(C)C)nnc2-c2cccc(C)c2)cc1,25,x,x,x,x,14,x,x,x
Cc1cccc(NC(=O)N2CCC(N(C)CCC(C)C)CC2)c1,1,x,x,x,x,11,x,x,x
CCOC(=O)c1c(C)n(-c2ccc(C)cc2)c2c(C(C(C)=O)C(=O)O)c(Br)c(O)c(O)c12 (centres undefined),18,-3,14,-15,7,-7,x,x,x
CC(=O)c1ccc(NC(=S)N2CC(C)CC(C)C2)cc1 (centres undefined),-17,-23,-5,6,1,-6,x,x,x
COC(=O)C1CN(Cc2ccc(Cl)cc2)CCS(=O)(=O)N1Cc1cn(Cc2ccc(OC)cc2)nn1 (centres undefined),-9,x,x,x,x,-6,x,x,x
COc1ccc(CN(C)C(=O)COC(=O)c2c(-c3ccccc3Cl)noc2C)cc1,-15,3,7,4,55,-8,22,1,0
C=CCN1C(=O)[C@H](CC(=O)NCCCCc2ccccc2)[C@@]2(C(=O)OCC)CCCC=C12,-4,x,x,x,x,9,x,x,x
CC(N=C1NS(=O)(=O)c2ccccc21)C(=O)OCC(=O)N(C)C1CCS(=O)(=O)C1 (centres undefined),2,18,5,8,86*,15,14,-5,14
